Hit rate of the full screen: of about 2,300 compounds, about 1,400 (61%) were called active. Inconclusive results (about 29%) are left out. The call rests on the fitted dose curve; in most records, active means well fitted inhibition curve with a large enough effect; inconclusive means small, poorly fitted or top-dose-only effect, or effect the other way; inactive means no such curve, though single readings can be large or run the other way. So high a share suggests a set chosen from earlier hits. The list shows a part of the results.
test: Confirmation screen for delayed death inhibitors of the malarial parasite plastid, 96 hour incubation; further: nearly all actives have a fitted effect of over 60% in size; conditions: P. falciparum luciferase growth in erythrocytes; series mostly up to 28.7 µM
Summary of the method: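 Erythrocytes infected with luciferase-expressing P. falciparum (2% hematocrit, 0.1% parasitemia final) in RPMI 1640 with 0.5% Albumax, exposed to compounds 96 h at 37 C, 5% CO2. Growth inhibition read as decreased luciferase luminescence.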
Potency means the concentration at half of the fitted maximal effect.

SMILES	Potency
CC(=O)NC1=C(Nc2ccc(N(C)C)cc2)C(=O)c2ccccc2C1=O	6.31 µM (active)
CCOC(=O)c1c(-c2cccc(C)c2)csc1NC(=O)c1c(-c2ccccc2)noc1C	8.91 µM (active)
O=C(Nc1ccccc1[N+](=O)[O-])c1cc(S(=O)(=O)N2CCOCC2)cs1	14.1 µM (active)
CC1C/C(=C/c2ccncc2)C(=O)/C(=C/c2ccncc2)C1 (configuration not stated)	3.55 µM (active)
CCOc1ccccc1N(CC(=O)Nc1ccc(S(=O)(=O)N2CCCC2)cc1)S(C)(=O)=O	11.2 µM (active)
Cc1ccc(Nc2cc(C)nc3ccc(C)cc23)cc1	10 µM (active)
Cc1ccc(-n2c(Cl)c(Cl)nc(Cl)c2=O)cc1	11.2 µM (active)
O=C(CSc1nc2ccccc2c(=O)n1Cc1ccc(C(=O)NC2CC2)cc1)NCc1ccco1	7.08 µM (active)
Cn1nccc1C(=O)N1CCc2c([nH]c3ccccc23)C1c1ccc(F)cc1 (configuration not stated)	6.31 µM (active)
O=C(/C(=C/c1ccc(Cl)cc1)c1nc2ccccc2[nH]1)c1ccccc1	1.26 µM (active)
COc1ccc(Cl)cc1/C=C/c1ccc2cccc(O)c2n1	5.62 µM (active)
COc1ccccc1N1CCN(C2CCCN(Cc3ccc(Cl)cc3)C2)CC1 (configuration not stated)	2.51 µM (active)
COc1ccc(C)cc1S(=O)(=O)Nc1cccc(-c2ccc(N3CCCCCC3)nn2)c1	10 µM (active)
Cc1ccc(C)c(N2CCN(S(=O)(=O)c3ccc4c(c3)NC(=O)CS4)CC2)c1	8.91 µM (active)
COc1ccc(NC2CCCN(C(=O)CCc3ccncc3)C2)cc1OC (configuration not stated)	inactive
COc1ccc(NC(=S)N2CCC(Cc3ccccc3)CC2)cc1OC	12.6 µM (active)
CC(C)NC(=O)c1onc(CSc2cccc3ccccc23)c1C(=O)O	inactive
Cc1cccc(N2CCN(C(=O)C3CCN(c4ncnc5c4nc4n5CCCCC4)CC3)CC2)c1C	11.2 µM (active)
CCOc1ccc2c(c1)C(N(CCN1CCOCC1)C(=O)Nc1ccccc1)CC(C)(C)O2 (configuration not stated)	10 µM (active)
CNC(=S)N(CCc1c(C)[nH]c2ccc(Cl)cc12)Cc1cccnc1	12.6 µM (active)
CCOC(=O)C(Cc1ccccc1)C(=O)Nc1cccc2ccccc12 (configuration not stated)	5.01 µM (active)
CSC1=NC(C)(C)C=C(/C=C/c2c(Cl)cccc2Cl)N1	10 µM (active)
CCOc1cc([N+](=O)[O-])cc(/C=N/NC(=O)c2c(-c3ccccc3)noc2C)c1O	14.1 µM (active)
CN1CC2=Cc3ccccc3OC23Oc2ccccc2C=C3C1	3.16 µM (active)

SMILES	Potency
Cc1cc[n+]2cc(-c3cccc([N+](=O)[O-])c3)c(-c3cccc([N+](=O)[O-])c3)cc2c1	0.112 µM (active)
C=CCn1c(C)cc(C2=NNC(=NCc3ccccc3)SC2)c1C	14.1 µM (active)
COc1ccc2[nH]c3c(NCCC4=CCCCC4)ncnc3c2c1	5.62 µM (active)
CCO[C@H]1OC(C(=O)N2CCN(Cc3ccc4c(c3)OCO4)CC2)=C[C@@H](c2ccc(C(F)(F)F)cc2)[C@@H]1CCCO	2 µM (active)
COc1cccc(CNc2cc(C)ccn2)c1O	7.94 µM (active)
CN(C)CCn1c(=O)n(Cc2ccco2)c(=O)c2c3c(sc21)CCCCC3	10 µM (active)
O=C(Nc1ccccc1O)c1ccc([N+](=O)[O-])cc1	12.6 µM (active)
O=C(CCl)NCCN1C(=O)S/C(=C\c2cccnc2)C1=O	5.01 µM (active)
C=CCNC(=O)c1oc2ccc(S(=O)(=O)N3CCCCC3)cc2c1C	11.2 µM (active)
COc1ccccc1OCC(=O)Nc1nc2c(s1)CCCC2	inactive
Cn1c(=O)oc2cc(S(=O)(=O)NCCC(=O)NCc3ccc(F)cc3)ccc21	12.6 µM (active)
COc1ccc(/C=C/C(=O)c2ccccc2)cc1Cn1nnc2ccccc21	6.31 µM (active)
Cc1cccc(-c2c(NC(=O)c3ccco3)oc3ccc(Cl)cc3c2=O)c1	inactive
COC(=O)c1ccc(NC(=O)C[n+]2ccccc2C)cc1	12.6 µM (active)
O=C(O)CCc1ccc(-c2ccccc2)n1-c1ccc(C(=O)O)cc1	inactive
O=C(c1ccc(CS(=O)c2ccccc2Cl)o1)N1CCN(c2ccccn2)CC1 (configuration not stated)	1.41 µM (active)
O=C(C1CC1)N1CCc2cc(Br)cc(S(=O)(=O)NCc3ccco3)c21	11.2 µM (active)
CC(C)(C)c1cc(C(=O)NNc2cccc(Cl)c2)n(Cc2ccccc2)n1	10 µM (active)
COc1ccc(C(C)=O)cc1CSc1nc2ccccc2c(=O)n1-c1ccccc1C	7.94 µM (active)
Cc1nn(C(C)C(=O)Nc2ccccc2Cl)c(=O)c2nn(-c3ccccc3)c(C)c12 (configuration not stated)	10 µM (active)
CN(CC(=O)Nc1ccc(Cl)cc1)C(=O)Cc1c(F)cccc1Cl	10 µM (active)
O=C(C[C@H]1C(=O)N(Cc2ccccc2)C[C@@H]1Cc1ccccc1)Nc1ccccc1	11.2 µM (active)
O=C(CSc1nnc2ccc(-c3cccnc3)nn12)Nc1cccc(F)c1	8.91 µM (active)
